Results on 13 molecules are retold here after PubChem BioAssay.

The nature of assay [1]: inhibitors of TNFa-induced NFkB p65 translocation, primary screen, imaging, HUVEC, MLSMR starter and 10KST1 sets (AID 438;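 active = inhibition above 20% together with a positive visual image hit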;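 also: compound added about 3h40 before a 20 min TNFalpha stimulation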;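 as to inhibition: signal is the nuclear over cytoplasmic p65 intensity ratio per well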). The note with it: HUVEC TNFa-induced p65 nuclear translocation; cell count: measured here: nuclei count (cytotoxicity indicator), at 2.08 µM; inhibition: at 2 µM, stronger effect = higher value, 0% TNFa-plus-vehicle, 100% no-TNFa wells.
Assay [2] in a line: reduction of polyQ htt aggregates in cells – imaging, exon1htt(103Q)mCFP cells, high-content imaging, primary screen (AID 483;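 active = visual image review flags a hit and inhibition of aggregation exceeds 20%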;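 also: compound exposure lasted 3 days before fixation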;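 as to nuclei count: percent of the per-plate median nuclei count of sample wells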). The note with it: exon1htt(103Q)mCFP cell line, aggregate imaging, at 2 µM; inhibition of aggregation: stronger effect = higher value; nuclei count: measured here: cell count, toxicity.
The nature of assay [3]: endothelial E-selectin expression blockers – imaging, HUVEC, immunofluorescence, MLSMR starter and 10KST1 sets, primary screen (AID 487;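 active = visually confirmed hit in the image check and inhibition above 20%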;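 as to inhibition: signal is fraction of cell area covered by stained E-selectin grains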;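 as to nuclei count: 100% = median nuclei count of all wells on the same plate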). The following applies: HUVEC TNFalpha-induced E-selectin immunofluorescence imaging, at 2 µM; inhibition: stronger effect = higher value; nuclei count: measured here: cell number, toxicity.
Assay [4] deals with Voltage-gated potassium channel subunit beta-2 (Rattus norvegicus) (UniProt P62483). Briefly: inhibitors of rat Kvbeta2 reductase activity – biochemical, NADPH fluorescence, primary screen (AID 622;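 active = fluorescence slope higher than the sample average by over 3 SD, cut at about -0.22 in these data, passing the limit was not always enough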;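 also: slope of raw intensity against log time taken from 70 to 1610 s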). The following applies: recombinant KvBeta, 4-cyanobenzaldehyde reduction, at 10 µM, stronger effect = higher value.
Assay [5] shares this target. Briefly: enhancers of rat Kvbeta2 NADPH turnover – biochemical, NADPH fluorescence, primary screen (AID 623;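 active = NADPH fluorescence slope more negative than the mean of all samples by about 3 SD, 99.7% confidence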;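 also: fluorescence intensity change per second fitted from 20 to 320 s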). The note with it: Recombinant KvBeta, NADPH fluorescence decrease slope, 10 min; at 10 µM; stronger effect = lower value.
Assay [6] addresses Alpha-2C adrenergic receptor (Homo sapiens) (UniProt P18825). Briefly: compounds altering alpha2C-coupled GIRK flux – cell-based, HEK293 alpha2C/GIRK1/2, thallium flux, primary screen (AID 624;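 active = fluorescence slope after compound addition differing from the mean of all screened samples at 99.7% confidence, in either direction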;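 also: slope of fluorescence ratio to pre-addition baseline per second over 15 to 24 s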). The note with it: thallium flux BTC fluorescence, at 10 µM, actives lie on both sides.
Assay [7] in a line: blockers of RIG-like receptor reporter activation – cell-based, Sendai virus stimulus, luciferase, 10K MLSCN set, TLR/RLR signaling modifier project, primary screen (AID 602276;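 active = inhibition at or above 50% at 10 µM; inactive = inhibition below 50%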;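 also: firefly luciferase from ISG56 promoter only with Renilla not read in this screen; 0% = Sendai virus plus DMSO and 100% = medium plus DMSO without virus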). The note with it: HEK293 RL24 IRF3 luciferase reporter, at 10 µM, stronger effect = higher value. On the technique in general: Reporter assays use an easily measured gene product as a stand-in for the process of interest.

The nature of assay [8]: TLR3 IRF3 reporter activation blockers – cell-based, poly I:C stimulus, luciferase, 10K MLSCN set, primary screen (AID 602277). The following applies: HEK293-TLR3 RL24 IRF3 luciferase reporter, at 10 µM, stronger effect = higher value.

Activity calls are given as the source filed them.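 The calls were made as follows, unless noted: active = inhibition of the reporter signal at or above 50%; inactive = inhibition below 50%.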

Sequence of Alpha-2C adrenergic receptor (Homo sapiens) (P18825 whole entry, looked up): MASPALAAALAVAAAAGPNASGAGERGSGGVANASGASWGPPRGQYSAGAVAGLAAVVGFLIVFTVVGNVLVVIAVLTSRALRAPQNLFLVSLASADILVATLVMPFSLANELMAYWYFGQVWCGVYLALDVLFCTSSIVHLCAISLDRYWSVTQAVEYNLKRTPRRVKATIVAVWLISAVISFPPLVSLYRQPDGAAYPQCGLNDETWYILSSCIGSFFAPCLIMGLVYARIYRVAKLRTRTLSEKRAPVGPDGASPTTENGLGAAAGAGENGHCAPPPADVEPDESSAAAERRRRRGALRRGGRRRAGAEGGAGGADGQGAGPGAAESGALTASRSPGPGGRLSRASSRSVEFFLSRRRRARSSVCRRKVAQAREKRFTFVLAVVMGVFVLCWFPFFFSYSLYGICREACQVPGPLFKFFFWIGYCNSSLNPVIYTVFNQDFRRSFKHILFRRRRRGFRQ
Sequence of Voltage-gated potassium channel subunit beta-2 (Rattus norvegicus) (P62483 whole entry, looked up): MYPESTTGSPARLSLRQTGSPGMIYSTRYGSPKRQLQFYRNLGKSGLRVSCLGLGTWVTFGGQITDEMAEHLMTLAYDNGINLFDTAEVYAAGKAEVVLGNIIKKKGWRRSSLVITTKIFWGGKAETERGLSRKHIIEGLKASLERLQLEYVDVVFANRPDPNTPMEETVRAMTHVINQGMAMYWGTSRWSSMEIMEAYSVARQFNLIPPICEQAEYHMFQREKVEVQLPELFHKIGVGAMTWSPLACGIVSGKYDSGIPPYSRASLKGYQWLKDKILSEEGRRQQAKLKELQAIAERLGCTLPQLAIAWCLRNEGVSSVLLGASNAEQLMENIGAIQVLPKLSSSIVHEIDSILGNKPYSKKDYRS

For `c1coc(Cn2nnnc2CN2CCN(C3CCCC3)CC2)c1`, the cell count in assay [1] was 530. For the same molecule, the inhibition (commonly the drop in the measured response relative to a control, in per cent) is -15.6% (inactive) in assay [1], -1.8% (inactive) in assay [3], -7.52% (inactive) in assay [7] and 12.8% (inactive) in assay [8]. Moreover, the inhibition of aggregation in assay [2] is -2.8% (inactive). For the same molecule, the nuclei count in assay [2] amounted to 96.9%; in assay [3] it was 107%. The fluorescence slope in assay [4] was -0.408 (inactive). Further, in assay [5], the NADPH fluorescence slope is 2.2e-05 (inactive). Also, the slope in assay [6] is 0.00537 (inactive).
As to `CCN(CC)c1ccc(NC(=O)c2nc3nc(C)cc(C(F)F)n3n2)cc1`, the cell count in assay [1] turned out to be 650. In addition, the inhibition in assay [1] was -1.9% (inactive); in assay [3], -10.1% (inactive); in assay [7], 21.5% (inactive); in assay [8], -6.45% (inactive). For the same molecule, the inhibition of aggregation in assay [2] is 14.6% (inactive). The nuclei count in assay [2] stood at 98.5%; in assay [3], 114%. For the same molecule, the fluorescence slope in assay [4] is -0.535 (inactive). The NADPH fluorescence slope in assay [5] was -3.4e-05 (inactive). The slope in assay [6] was 0.00747 (inactive).
As to `CCCCNC(=O)c1nnn(-c2ccccc2)c1N`, the cell count in assay [1] is 311. The inhibition in assay [1] was 3.9% (inactive); in assay [3] it was -11.4% (inactive); in assay [7], -55.7% (inactive); in assay [8] it was -166% (inactive). Also, the inhibition of aggregation in assay [2] is 8% (inactive). In addition, the nuclei count worked out at 110% in assay [2] and 120% in assay [3]. The fluorescence slope in assay [4] is -0.568 (inactive). The NADPH fluorescence slope in assay [5] is 2.4e-05 (inactive). In addition, the slope in assay [6] was 0.00585 (inactive).
For `CC1Cc2ccccc2N1S(=O)(=O)c1ccc2c(c1)n(C)c(=O)c(=O)n2C` (stereo not drawn), the cell count in assay [1] was 339. Also, the inhibition in assay [1] is 6.6% (inactive); in assay [3], -21.1% (inactive); in assay [7], 19.2% (inactive); in assay [8] it was 17.1% (inactive). Moreover, the inhibition of aggregation in assay [2] was -25.5% (inactive). The figures for the nuclei count in assay [2] and in assay [3] were 96.4% and 111%, respectively. In addition, in assay [4], the fluorescence slope was -0.43 (inactive). Also, the NADPH fluorescence slope in assay [5] is 6.1e-06 (inactive). Also, in assay [6], the slope is 0.00562 (inactive).
Regarding `CCOC(=O)N1CCN(CCC(=O)c2ccc(Cl)cc2)CC1`, the cell count in assay [1] is 533. The inhibition in assay [1] is -10.6% (inactive); in assay [3], -30.8% (inactive); in assay [7], 2.5% (inactive); in assay [8], 2.89% (inactive). In assay [2], the inhibition of aggregation is -1.1% (inactive). Moreover, the nuclei count in assay [2] was found to be 116%; in assay [3], 69.7%. For the same molecule, the fluorescence slope in assay [4] is -0.611 (inactive). For the same molecule, in assay [5], the NADPH fluorescence slope was -3.9e-05 (inactive). Moreover, the slope in assay [6] is 0.00547 (inactive).
For `CC(=O)c1ccc(NC(=O)C2CCN(S(=O)(=O)c3cccc4cccnc34)CC2)cc1`, the cell count in assay [1] amounted to 591. Further, the inhibition in assay [1] was 8.3% (inactive); in assay [3], -11.2% (inactive); in assay [7] it was 14.2% (inactive); in assay [8], 32.1% (inactive). For the same molecule, in assay [2], the inhibition of aggregation was -7.6% (inactive). In addition, the nuclei count worked out at 102% in assay [2] and 115% in assay [3]. Moreover, the fluorescence slope in assay [4] was -0.559 (inactive). Also, the NADPH fluorescence slope in assay [5] was -1.3e-05 (inactive). For the same molecule, the slope in assay [6] is 0.0063 (inactive).
As to `Cc1cc(C)cc(C(=O)N2CCC(C(N)=O)CC2)c1`, in assay [1], the cell count was 706. In addition, the inhibition is -3.5% (inactive) in assay [1], -54.3% (inactive) in assay [3], 13.6% (inactive) in assay [7] and 20.8% (inactive) in assay [8]. In addition, in assay [2], the inhibition of aggregation was -33.2% (inactive). Besides, the nuclei count in assay [2] is 109%; in assay [3], 122%. For the same molecule, in assay [4], the fluorescence slope is -0.297 (inactive). Besides, the NADPH fluorescence slope in assay [5] is -4.1e-05 (inactive). For the same molecule, in assay [6], the slope was 0.00604 (inactive).
With `CCCOc1ccc2ccccc2c1/C=N/n1cnnc1`, the cell count in assay [1] was determined as 209. In addition, the inhibition in assay [1] was 4.6% (inactive); in assay [3] it was -4.9% (inactive); in assay [7] it was 7.93% (inactive); in assay [8] it was 3.78% (inactive). The inhibition of aggregation in assay [2] was -0.3% (inactive). The nuclei count in assay [2] stood at 89.4%; in assay [3] it was 89.2%. Besides, the fluorescence slope in assay [4] is -0.31 (inactive). In assay [5], the NADPH fluorescence slope is -1.6e-05 (inactive). In addition, in assay [6], the slope is 0.008 (inactive).
On to `c1ccc(-c2nn3c(Cn4nnc5ccccc54)nnc3s2)nc1`, for which the cell count in assay [1] came to 574. Besides, the inhibition is 2.1% (inactive) in assay [1], 13.7% (inactive) in assay [3], -11.7% (inactive) in assay [7] and -3.15% (inactive) in assay [8]. Moreover, in assay [2], the inhibition of aggregation was 3.4% (inactive). In addition, the results for the nuclei count in assay [2] and in assay [3] were 103% and 82.3%, respectively. Also, the fluorescence slope in assay [4] is -0.425 (inactive). For the same molecule, the NADPH fluorescence slope in assay [5] was -2.3e-05 (inactive). Besides, the slope in assay [6] was 0.0044 (inactive).
For the molecule `Cc1c(C#N)c2ncnc(-c3ccccc3)c2n1-c1ccccc1`, the cell count in assay [1] was 287. The inhibition in assay [1] is 0.4% (inactive); in assay [3], -8.1% (inactive); in assay [7] it was 15.3% (inactive); in assay [8] it was 34.5% (inactive). Also, the inhibition of aggregation in assay [2] was -11.3% (inactive). Also, the nuclei count is 99.5% in assay [2] and 108% in assay [3]. Also, the fluorescence slope in assay [4] was -0.448 (inactive). The NADPH fluorescence slope in assay [5] is -0.000103 (inactive). For the same molecule, in assay [6], the slope is 0.00601 (inactive).
With `CCOC(=O)C1(c2ccccc2)NC(c2ccc(N(C)C)cc2)C2C(=O)N(C)C(=O)C21` (stereo not drawn), in assay [1], the cell count was 450. The inhibition in assay [1] is -4% (inactive); in assay [3] it was -87.1% (inactive); in assay [7] it was 14.4% (inactive); in assay [8], 22.7% (inactive). Moreover, in assay [2], the inhibition of aggregation is 3.8% (inactive). Moreover, the results for the nuclei count in assay [2] and in assay [3] were 116% and 93.2%, respectively. Further, the fluorescence slope in assay [4] was -0.31 (inactive). In assay [5], the NADPH fluorescence slope is -6.3e-05 (inactive). In addition, in assay [6], the slope was 0.00476 (inactive).
For the molecule `Cc1ccc(Cn2nnnc2CN2CCC(O)(c3ccccc3F)CC2)cc1`, in assay [1], the cell count was 784. The inhibition in assay [1] was 0.2% (inactive); in assay [3], -57% (inactive); in assay [7], 20.8% (inactive); in assay [8], 16.6% (inactive). For the same molecule, in assay [2], the inhibition of aggregation was 12.3% (inactive). Besides, the nuclei count in assay [2] was 96.1%; in assay [3], 122%. For the same molecule, the fluorescence slope in assay [4] is -0.498 (inactive). For the same molecule, in assay [5], the NADPH fluorescence slope is -5.4e-05 (inactive). In assay [6], the slope is 0.00492 (inactive).
Take `COC(=O)CSC1=C(C#N)C(c2ccc(F)cc2)CC(=O)N1` (stereo not drawn): the cell count in assay [1] turned out to be 591. The inhibition in assay [1] is 2.5% (inactive); in assay [3], 0.6% (inactive); in assay [7], 10.2% (inactive); in assay [8], 19.4% (inactive). Besides, the inhibition of aggregation in assay [2] was -6.5% (inactive). The nuclei count turned out to be 91.8% in assay [2] and 91% in assay [3]. Further, in assay [4], the fluorescence slope was -0.542 (inactive). Besides, the NADPH fluorescence slope in assay [5] was -3.8e-05 (inactive). In addition, the slope in assay [6] was 0.00754 (inactive).
